# Measured values: PubChem BioAssay
# Calls of active or inactive are those of the source.
# Experiments:
# [1] = compounds binding Alexa647 anti-His antibody – biochemical, small-molecule microarray, 635 nm fluorescence, artefact control for SMM control protein annotation, primary screen (AID 1128); details: higher = more signal;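 note: score merges feature fluorescence with signal-to-noise for each printed compound spot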
# [2] = test system: Human papillomavirus type 1a E7 protein (residues 1-88); assay: HPV1a E7 small-molecule binders, primary screen, biochemical, small-molecule microarray, residues 1-88, 635 nm (AID 1129); details: small-molecule microarray binding, fluorescence 635 nm; higher = more signal
# [3] = target: Focal adhesion kinase 1 (Homo sapiens) (UniProt Q05397); assay: PTK2 protein binding on printed compound slides – biochemical, small-molecule microarray, 635/667 nm fluorescence, BSA, DTT, primary screen (AID 1130); details: 635 nm fluorescence, higher = more signal;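 note: composite of spot emission at 667 nm and signal to noise over triplicate slides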
# Focal adhesion kinase 1 (Homo sapiens), sequence (Q05397 whole entry, looked up): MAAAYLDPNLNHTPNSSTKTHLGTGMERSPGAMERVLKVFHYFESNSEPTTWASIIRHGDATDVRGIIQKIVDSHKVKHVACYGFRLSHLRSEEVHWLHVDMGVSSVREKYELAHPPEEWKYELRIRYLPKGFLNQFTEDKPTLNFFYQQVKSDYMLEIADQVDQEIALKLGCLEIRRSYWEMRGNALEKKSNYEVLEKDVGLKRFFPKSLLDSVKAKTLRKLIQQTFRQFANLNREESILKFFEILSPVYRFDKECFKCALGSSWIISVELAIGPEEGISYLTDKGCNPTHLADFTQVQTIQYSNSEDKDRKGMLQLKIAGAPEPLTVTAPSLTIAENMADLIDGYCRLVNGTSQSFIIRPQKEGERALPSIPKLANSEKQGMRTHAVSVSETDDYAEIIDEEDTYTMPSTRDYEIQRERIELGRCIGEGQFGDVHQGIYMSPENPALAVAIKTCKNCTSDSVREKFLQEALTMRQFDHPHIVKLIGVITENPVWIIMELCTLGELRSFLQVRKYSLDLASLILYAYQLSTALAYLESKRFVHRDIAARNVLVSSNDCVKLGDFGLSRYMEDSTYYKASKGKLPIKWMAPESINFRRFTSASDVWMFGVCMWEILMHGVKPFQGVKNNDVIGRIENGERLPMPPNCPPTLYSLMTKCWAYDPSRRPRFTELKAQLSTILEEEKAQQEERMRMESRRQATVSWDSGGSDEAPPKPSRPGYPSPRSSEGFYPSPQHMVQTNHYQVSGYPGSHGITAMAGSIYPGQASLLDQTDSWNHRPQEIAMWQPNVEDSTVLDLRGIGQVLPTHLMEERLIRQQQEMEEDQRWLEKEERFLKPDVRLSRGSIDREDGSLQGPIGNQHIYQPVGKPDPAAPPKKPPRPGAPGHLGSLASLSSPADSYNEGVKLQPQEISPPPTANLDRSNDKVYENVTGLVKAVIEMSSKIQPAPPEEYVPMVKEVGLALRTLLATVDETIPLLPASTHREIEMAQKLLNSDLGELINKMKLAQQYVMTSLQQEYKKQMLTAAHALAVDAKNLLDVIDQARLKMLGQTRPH
# [4] = test system: Fibrinogen (Alexa647-labelled); assay: Alexa647-fibrinogen binding to printed small molecules – biochemical, small-molecule microarray, 635/667 nm fluorescence, artefact control for SMM control-protein annotation, profiling panel (AID 1131); details: fibrinogen-A647 binding fluorescence, higher = more signal;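 note: z-score merges 667 nm fluorescence with per-spot signal-to-noise over triplicate slides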
# [5] = target: Follistatin (Homo sapiens) (UniProt P19883); assay: FST protein binding to printed compounds – biochemical, small-molecule microarray, 635/667 nm fluorescence, primary screen (AID 1132); details: 635 nm fluorescence, higher = more signal
# Follistatin (Homo sapiens), sequence (P19883 whole entry, looked up): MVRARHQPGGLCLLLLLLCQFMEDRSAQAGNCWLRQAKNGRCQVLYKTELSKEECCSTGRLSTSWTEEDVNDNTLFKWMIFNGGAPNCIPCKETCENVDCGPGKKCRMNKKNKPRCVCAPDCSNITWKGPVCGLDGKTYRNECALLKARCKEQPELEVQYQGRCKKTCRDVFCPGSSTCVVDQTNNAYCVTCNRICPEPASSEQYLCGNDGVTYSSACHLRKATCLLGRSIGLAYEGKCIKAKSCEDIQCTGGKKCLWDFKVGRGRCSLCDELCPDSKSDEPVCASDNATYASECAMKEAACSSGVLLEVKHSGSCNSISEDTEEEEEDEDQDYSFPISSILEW
# [6] = target: Fibroblast growth factor 2 (Homo sapiens) (UniProt P09038); assay: basic fibroblast growth factor binding to printed compounds – biochemical, small-molecule microarray, 635/667 nm fluorescence, primary screen (AID 1133); details: FGF2, fluorescence 635/667, higher = more signal
# Fibroblast growth factor 2 (Homo sapiens), sequence (P09038 whole entry, looked up): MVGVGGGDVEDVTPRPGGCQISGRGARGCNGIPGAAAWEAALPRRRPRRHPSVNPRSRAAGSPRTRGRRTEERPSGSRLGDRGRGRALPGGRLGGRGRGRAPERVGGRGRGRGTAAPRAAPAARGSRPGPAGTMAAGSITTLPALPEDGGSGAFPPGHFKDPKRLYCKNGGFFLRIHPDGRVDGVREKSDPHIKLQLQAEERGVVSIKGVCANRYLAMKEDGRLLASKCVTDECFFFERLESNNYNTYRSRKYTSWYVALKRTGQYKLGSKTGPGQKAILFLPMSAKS
# [7] = JC-1 mitochondrial potential readout, lung cancer cells – cell-based, A549, JC-1 fluorescence, basal, 24 h, 100 nL, profiling panel (AID 1138); details: higher = more signal;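 note: A549 lung adenocarcinoma cells under basal conditions with no added stimulus; test concentration not given here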
# [8] = test system: Lefty1; assay: Lefty1 protein binding to printed compounds – biochemical, small-molecule microarray, 635/667 nm fluorescence, primary screen (AID 1139); details: fluorescence 635/667, higher = more signal
# [9] = test system: wheat germ agglutinin (Triticum aestivum), Alexa647-labelled; assay: Alexa647-WGA lectin binding to printed small molecules – biochemical, small-molecule microarray, 635/667 nm fluorescence, artefact control for SMM control-protein annotation, profiling panel (AID 1140); details: WGA-A647 binding, 635 nm fluorescence, higher = more signal;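 note: score merges 667 nm feature emission with signal to noise over triplicate slides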
# [10] = target: Luciferin 4-monooxygenase (Photinus pyralis) (UniProt P08659); assay: inhibition of purified Photinus pyralis luciferase – biochemical, luminescence, purified enzyme, 2006 set, primary screen (AID 1141); details: purified firefly luciferase, SteadyGlo luminescence, 30 min; higher = more signal, called active from +8 up or from −8 down;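 note: cell-free assay with purified firefly luciferase at 100 ng per well in PBS; test concentration not given here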
# Luciferin 4-monooxygenase (Photinus pyralis), sequence (P08659 whole entry, looked up): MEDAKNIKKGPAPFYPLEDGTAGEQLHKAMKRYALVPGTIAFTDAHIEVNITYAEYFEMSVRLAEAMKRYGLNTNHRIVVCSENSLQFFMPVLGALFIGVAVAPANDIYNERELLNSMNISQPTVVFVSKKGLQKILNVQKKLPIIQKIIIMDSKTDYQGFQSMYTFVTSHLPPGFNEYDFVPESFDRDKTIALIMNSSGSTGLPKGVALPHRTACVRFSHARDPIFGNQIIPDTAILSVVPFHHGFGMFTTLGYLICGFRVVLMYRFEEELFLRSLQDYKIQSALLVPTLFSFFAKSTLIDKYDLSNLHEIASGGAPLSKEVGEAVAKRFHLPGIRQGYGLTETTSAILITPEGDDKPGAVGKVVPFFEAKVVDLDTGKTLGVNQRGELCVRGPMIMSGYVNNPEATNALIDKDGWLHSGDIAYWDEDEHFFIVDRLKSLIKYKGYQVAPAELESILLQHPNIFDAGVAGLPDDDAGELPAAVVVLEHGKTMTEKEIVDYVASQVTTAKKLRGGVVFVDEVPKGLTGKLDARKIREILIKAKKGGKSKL
SMILES,composite z-score [1],composite z-score [2],composite z-score [3],composite z-score [4],composite z-score [5],composite z-score [6],z-score [7],composite z-score [8],composite z-score [9],z-score [10]
CCOC(=O)C[C@H]1[C@H](OC(=O)c2ccc(-c3ccccc3)cc2)[C@@H](NC(=O)C2CCCCC2)c2cc(OCCCO)ccc2N1C(=O)Cc1ccc(OC)cc1,0.132,0.365,0.106,0.267,0.2,0.345,0.47,0.867,0.229,0.347 (inactive)
COc1ccc([Si](C)(C)[C@@H]2[C@@H](CC(=O)N(CCO)Cc3ccccc3)O[C@]3(C(=O)N(Cc4cccc(I)c4)c4ccccc43)[C@H]2C)cc1,0.853,1.12,-0.14,0.604,1.48,1.68,-0.781,1.51,0.618,-0.216 (inactive)
O=C1c2ccccc2[C@@]2(Cc3ccccc3N(CC(F)(F)F)C2=O)[C@H](c2ccc(CO)cc2)N1Cc1ccccc1,-0.713,-0.404,-0.282,-0.243,0.932,1.4,-0.772,0.759,0.0111,0.746 (inactive)
COCCOC(=O)N1C(=O)[C@@]2(c3cc(C#CCNC(N)=O)ccc31)[C@H](C(=O)N1CCN(c3ncccn3)CC1)[C@H]1C(=O)O[C@H](c3ccccc3)[C@H](c3ccccc3)N1[C@@H]2c1ccc(O)cc1,-0.031,-0.937,-0.305,-1,-0.974,-0.623,0.284,-1.19,0.0548,0.0121 (inactive)
COCCOC(=O)N1C(=O)[C@@]2(c3cc(C#CCNC(N)=O)ccc31)[C@H](c1ccc(O)cc1)N1[C@H](c3ccccc3)[C@H](c3ccccc3)OC(=O)[C@H]1[C@@H]2C(=O)N1CCc2cc(OC)c(OC)cc2C1,1.24,1.11,1.33,0.336,1.36,0.636,-0.683,0.8,0.815,-1.45 (inactive)
O=C/C=C/c1ccc(-c2ccccc2)cc1,-0.221,-0.142,-0.164,-0.964,0.276,-0.377,0.294,-0.155,-0.484,0.0686 (inactive)
CN1C(=O)C2C=CC(C(O)c3ccc(I)cc3)N(N(c3ccccc3)c3ccccc3)C2C1=O (stereo not given),-0.456,-0.0563,-0.164,0.25,0.524,-0.394,1.74,-0.432,0.536,0.899 (inactive)
COc1c(C)cc(-c2nc(-c3ccccc3)c3c(c2C)CO[Si]3(C(C)C)C(C)C)cc1C,-0.0017,0.223,0.0945,0.42,0.62,0.376,0.87,0.53,-0.0784,0.722 (inactive)
COc1cccc(C)c1NC(=O)O[C@H]1[C@H](OC(=O)Nc2ccc3c(c2)OCO3)[C@H](OC(=O)Nc2ccc3c(c2)OCO3)[C@@H](OC)O[C@@H]1CO,1.61,1.27,0.197,0.993,1.3,0.662,0.123,0.802,0.7,-6.86 (inactive)
C=CCNC(=O)[C@H]1[C@@H]2C(=O)O[C@@H](c3ccccc3)[C@@H](c3ccccc3)N2[C@@H](c2ccc(OCCO)cc2)[C@]12C(=O)Nc1ccc(C#Cc3ccc(OC)cc3)cc12,1.38,1.23,0.905,0.965,1.37,0.977,-1.7,0.811,1.14,0.152 (inactive)
O=C1O[C@H](c2ccccc2)[C@H](c2ccccc2)N2[C@H]1[C@@H](C(=O)O)[C@]1(C(=O)Nc3ccccc31)[C@H]2c1ccc(OCCO)cc1,1.26,0.823,-0.0003,0.438,0.496,0.293,0.209,-0.193,0.677,-1.01 (inactive)
O=C1NC(=O)C2C1C=CC(C(O)C1CCCCC1)N2Nc1ccccn1 (stereo not given),0.279,0.688,0.113,0.177,0.597,0.205,0.517,0.119,0.149,-0.224 (inactive)
CC(C)N1C(=O)[C@@]2(Cc3ccccc31)c1ccccc1C(=O)N(Cc1ccccc1)[C@H]2c1ccc(CO)cc1,2.84,-0.299,-0.0689,-0.375,0.848,0.203,0.591,0.13,-0.622,-0.52 (inactive)
C[C@]1(C(=O)NC2CC2)c2ccccc2C(=O)N(Cc2cc(F)cc(C(F)(F)F)c2)[C@H]1c1ccc(CO)cc1,1.26,-0.0534,-0.695,-0.331,0.719,-0.785,-0.057,0.0495,-0.692,0.851 (inactive)
CCCCCN1CC=CC23O[C@@H]4/C=C\CCCOC(=O)C4[C@H]2C(=O)N(CCCCCO)[C@@H]3C1=O (stereo not given in full),0.163,-0.766,-0.565,-0.832,-0.38,-1.11,0.27,-0.0788,-0.662,-3.1 (inactive)
CC(C)C(=C=CC[C@H](O)c1cccc(OCCO)c1)C[C@H](O)c1ccccn1,0.474,0.534,0.0358,-1.37,0.972,0.236,0.717,0.788,0.641,-0.147 (inactive)
C=CCNC(=O)[C@H]1[C@@H]2C(=O)O[C@@H](c3ccccc3)[C@@H](c3ccccc3)N2[C@@H](c2ccc(O)cc2)[C@]12C(=O)Nc1ccccc12,0.809,0.642,-0.176,0.13,0.719,0.757,0.914,-0.319,-0.496,-1.57 (inactive)

SMILES,composite z-score [1],composite z-score [2],composite z-score [3],composite z-score [4],composite z-score [5],composite z-score [6],z-score [7],composite z-score [8],composite z-score [9],z-score [10]
[N-]=[N+]=NCc1ccccc1[C@H]1OC(c2ccc(OCCCO)cc2)=N[C@@]1(CCS(=O)(=O)c1ccccc1)C(=O)O,0.583,0.667,0.476,1.03,0.0192,-0.119,-0.959,-0.182,0.169,-6.31 (inactive)
[N-]=[N+]=Nc1ccccc1C[C@@]1(C(=O)NCC(O)CO)N=C(c2ccc(OCCCO)cc2)O[C@@H]1c1ccccc1N=[N+]=[N-] (stereo not given in full),1.85,1.18,1.03,0.79,0.14,-0.491,-2.28,-0.19,1.13,-4.27 (inactive)
COC(=O)[C@]1(Cc2ccccc2CN=[N+]=[N-])N=C(c2ccc(OCCCO)cc2)O[C@@H]1c1ccccc1N=[N+]=[N-],1.29,0.833,0.499,-0.0222,1.15,0.802,-0.453,-0.251,0.425,-3.31 (inactive)
CCCC1(C(=O)OC)C=C2C(=C(C(C)C)C(=O)C2C)CN1 (stereo not given),1.76,-1.58,-0.222,-0.727,-0.927,-0.434,0.905,-1.1,-0.116,1.88 (inactive)
C=C(COC)/C(=C/C[C@@H](OC(=O)c1ccncc1)c1ccccc1OCCO)c1cnc2ccccc2c1,1.27,1.17,0.276,0.848,1.47,1.6,1.5,1.56,1.39,-1.17 (inactive)
CN1C(=O)C2CC=C(C3=CCO[C@@H]3[C@H]3CCCN3S(=O)(=O)c3ccccc3[N+](=O)[O-])CC2C1=O (stereo not given in full),-0.354,-0.342,-0.244,0.533,0.0289,0.159,0.0911,-0.106,-0.0718,0.294 (inactive)
Cc1ccc(S[C@]2(C(=O)NC(C)C)CC(=O)N(Cc3ccccc3)[C@@H]2c2ccc(CO)cc2)cc1,0.0893,-0.161,0.274,-1.36,-1.15,-1.36,0.649,-1.06,0.704,0.262 (inactive)
C=C(C)C1CN([C@H](CO)c2ccccc2)C(=O)/C1=C\c1ccccc1 (stereo not given in full),-0.288,0.145,-0.234,0.237,0.803,1.14,-1.06,-0.0605,0.726,0.264 (inactive)
COC(=O)[C@@]1(Cc2ccc(F)cc2)[C@H]2c3cc(C(=O)N4CCCC4)n(C[C@H](O)CO)c3C[C@H]2CN1C(=O)c1ccccc1,1.09,1.09,-0.0554,1.01,-0.266,-0.157,0.226,-0.472,0.883,2.19 (inactive)
COC(=O)[C@@]1(Cc2ccc(OC)cc2)[C@H]2c3cc(C(=O)N(C)C)n(Cc4c(CO)[nH]cc(C)c4=O)c3C[C@H]2CN1C(=O)c1ccccc1,0.566,1.18,1.93,0.0557,0.0689,-0.583,0.144,0.0267,0.19,1.48 (inactive)
CC(C)(C)OC(=O)N1[C@@H](C=C(Br)Br)COC1(C)C,0.286,0.974,-0.0276,0.592,0.652,0.65,0.206,0.519,-0.0422,-1.04 (inactive)
COC(=O)[C@H]1N=C(c2ccc(OCCCO)cc2)O[C@H]1c1ccccc1N=[N+]=[N-],0.608,1.16,2.19,0.936,0.562,-0.0231,-0.512,-0.401,0.733,-19.2 (active)
COC(=O)[C@@]1(Cc2ccc(F)cc2)[C@H]2c3cc(C(=O)N(C)C)n(Cc4ccc(C(F)(F)F)nc4)c3C[C@H]2CN1C(=O)c1ccccc1,1.33,1.27,1.61,1.02,1.05,-0.234,0.453,0.853,0.895,1.57 (inactive)
COCCCNC(=O)[C@]1(Cc2ccccc2N=[N+]=[N-])N=C(c2ccc(OCCCO)cc2)O[C@@H]1c1ccccc1,2.96,1.24,1.05,0.977,1.25,0.94,2.2,-0.252,1.3,-1.9 (inactive)
COc1ccc([Si](C)(C)[C@H]2[C@H](CC(=O)N3CCC[C@H]3CO)O[C@@]3(C(=O)N(Cc4cccc(N5CCCCC5=O)c4)c4ccccc43)[C@@H]2C)cc1,0.999,0.989,0.79,0.732,1.08,1.52,3.51,1.36,0.442,-1.5 (inactive)
C=CCNC(=O)[C@H]1[C@@H]2C(=O)O[C@@H](c3ccccc3)[C@@H](c3ccccc3)N2[C@@H](c2ccc(OCCO)cc2)[C@]12C(=O)N(C(=O)OCCOC)c1ccc(C#CCNC(N)=O)cc12,1.9,1.15,0.621,0.811,1.37,1.71,-0.0216,0.707,0.929,-0.0331 (inactive)
